# In PubChem BioAssay (EPA / NIEHS):
# “And” between values parts separate entries of the source, which are not always exact repeats. Identical values can stand only once. A structure can be active in one record and inactive in another. The source made the active and inactive calls. Rule for the calls: active = hit-call score of the fitted dose curve at least 0.9, where 1 is the maximum; inactive = score below 0.9.
# Read-out: Monocyte Chemoattractant Protein-1 (MCP1), CCL2 (gene 6347)
# Assay: BSK_LPS_MCP1: BioMAP Diversity Plus: LPS Assay for Monocyte Chemoattractant Protein-1 (MCP1) Biomarker Activity (AID 2283081);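 for AC50: co-culture stimulated with LPS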
# Settings: primary human HUVEC with PBMC; actives raise or lower the signal
# Method: BSK_LPS is a cell-based, multiplexed-readout assay that uses umbilical vein endothelium and peripheral blood mononuclear cells, a human vascular primary cell co-culture, with measurements taken at 24 hours after chemical dosing in a 96-well plate.BSK_LPS_MCP1 is an assay component measured in the BSK_LPS assay. It measures MCP-1 antibody related to regulation of gene expression using ELISA technology.Data from the assay component BSK_LPS_MCP1 was analyzed into 1 assay endpoint. This assay endpoint, BSK_LPS_MCP1, was analyzed with bidirectional fitting relative to DMSO as the negative control and baseline of activity. Using a type of binding reporter, gain or loss-of-signal activity can be used to understand changes in the signaling as they relate to the gene CCL2. Furthermore, this assay endpoint can be referred to as a primary readout, because this assay has produced multiple assay endpoints where this one serves a signaling function. To generalize the intended target to other relatable targets, this assay endpoint is annotated to the cytokine intended target family, where the subfamily is chemotactic factor.
# The levels of cell surface (or secreted, indicated by the prefix "s") biomarker endpoints were measured by ELISA. Overt cytotoxicity to cells in confluent adherent cultures (all systems other than the BT system) was assessed by measuring total protein levels using sulforhodamine B (SRB) staining in parallel cultures at the time of biomarker measurements, indicated as SRB endpoints. For proliferation assays for adherent cell types, individual cell types are cultured at sub-confluence and relative cell numbers quantified by SRB staining at time points optimized for each system (48 h: 3C and CASM3C systems; 72 h: BT and HDF3CGF systems; 96 h: SAg system). SRB was performed by staining cells with 0.1% SRB after fixation with 10% TCA and reading wells at 560 nm.Viability and proliferation of PBMC (T cells) was quantified by Alamar Blue reduction for the SAg and BT systems. For PBMC viability (referred to as PBMC Cytotoxicity within the assay endpoint names), cells were plated (75,000/well in a 96-well plate) and then chemical samples added for 1 h before addition of activators, SEB and TSST-1 (20 ng/mL final concentration each). Cells were incubated for 90 h. Then, Alamar Blue (20 uL/well) (Invitrogen, Cat DAL1100) was added for 6 h, and the plates were read with a fluorescence microplate reader at 546/580 nm (excitation/emission). For PBMC proliferation, cells were plated and activated as above but incubated for only 16 h prior to addition of Alamar Blue. Plates were read after 6 h.
Compound,AC50,outcome
CCCOc1sc(C(=O)N2CCC(c3cc(CN)ccc3F)CC2)c(C)c1Br,9.2 µM (active),–
Oc1cc2ccccc2c2ccccc12,11.1 µM (active),–
CCCCCCCCCCCCc1ccccc1S(=O)(=O)O,–,inactive
OC1CCC(C2CCCCC2)CC1 (stereo not given),–,inactive
CC1=C(/C=C/C(C)=C/C=C/C(C)=C/C(=O)O)C(C)(C)CCC1,–,inactive
CC(C)CCCCCCOC(=O)CCCCC(=O)OCCCCCCC(C)C,–,inactive
O=C(O)Cc1cc(I)c(Oc2cc(I)c(O)c(I)c2)c(I)c1,23.9 µM (active),–
CC#C[C@]1(O)CC[C@H]2[C@@H]3CCC4=CC(=O)CCC4=C3[C@@H](c3ccc(N(C)C)cc3)C[C@@]21C,31.5 µM (active),–
c1ccc2c(c1)ccc1ccccc12,–,inactive
CCCCCCCCOC(=O)CCCCCCCCC(=O)OCCCCCCCC,–,inactive
C#C[C@]1(O)CC[C@H]2[C@@H]3CCC4=CC(=O)CC[C@@H]4[C@H]3CC[C@@]21C,8.06 µM (active),–
OCCC(F)(F)C(F)(F)C(F)(F)C(F)(F)C(F)(F)C(F)(F)F,–,inactive
C[C@@H]1C[C@H]2[C@@H]3CCC4=CC(=O)C=C[C@]4(C)[C@@]3(F)[C@@H](O)C[C@]2(C)[C@@]1(O)C(=O)COP(=O)(O)O,–,inactive
COC(=O)CCCCC(=O)OC,–,inactive
COc1ccc([N+](=O)[O-])cc1N,–,inactive
O=C(O)c1ccccc1C(c1ccc(O)cc1)c1ccc(O)cc1,–,inactive
Cc1cc(CCN2CCN(c3nsc4ccccc34)CC2)cc2c1NC(=O)CC2(C)C,26.8 µM (active),–
OCCC(F)(F)C(F)(F)C(F)(F)C(F)(F)C(F)(F)C(F)(F)C(F)(F)C(F)(F)F,30.8 µM (active) and 21.8 µM (active),inactive
CCN(CC)CCNc1ccc(CNC=O)c2sc3ccc(OC)cc3c(=O)c12,20 µM (active),–
CC(O)CO (stereo not given),–,inactive

Compound,AC50,outcome
ClC1=C(Cl)C(Cl)(Cl)C(Cl)=C1Cl,12.3 µM (active),–
CCCCOCCO,–,inactive
COCC(C)O (stereo not given),–,inactive
CCCCCCCCC(=O)O,–,inactive
CCc1ccc(CCOc2ccc(CC3SC(=O)NC3=O)cc2)nc1 (stereo not given),–,inactive
CC(C)(C)c1cc(C(C)(C)C)c(O)c(C(C)(C)C)c1,–,inactive
C=C(C)C(=O)OCCC(F)(F)C(F)(F)C(F)(F)C(F)(F)C(F)(F)C(F)(F)F,–,inactive
CN(C)C=O,–,inactive
CN1CCN(c2ccccc2/C=C2\SCCN(c3ccc(Cl)c(Cl)c3)C2=O)CC1,12.1 µM (active),–
CC(=O)CC(C)(C)O,–,inactive
CN1CCC[C@H]1c1cccnc1,–,inactive
CCCCCCCC(=O)O,–,inactive
CCC(=C(c1ccc(O)cc1)c1ccc(OCCN(C)C)cc1)c1ccccc1,9.72 µM (active),–
CCCOC(=O)c1ccc(O)cc1,–,inactive
O=c1c(-c2ccc(O)cc2)coc2cc(O)ccc12,20 µM (active),–
CCCCC(CC)COC(=O)CCCCC(=O)OCC(CC)CCCC (stereo not given),–,inactive
Nc1cccc2c(N)cccc12,–,inactive
CCCCCCCCCCCCN1CCCC1=O,32.9 µM (active),–
Oc1cccc(O)c1,–,inactive
